PubChem BioAssay AID778 (Sanford-Burnham Center for Chemical Genomics, 2007)
Hit rate of the full screen: of about 96,000 compounds, about 20,000 (21%) were called active. Only a sample is shown. Unmarked numbers belong to inactive results.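 The calls were made as follows: active = CYP2C19 inhibition above a set limit at 5 µM in the primary screen (cut at about 50% in these data); inactive = the rest.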

These compounds were tested against Cytochrome P450 2C19 (Homo sapiens) (UniProt P33261) (assay: blockers of cytochrome P450 2C19 activity – biochemical, luminescence, ADME assay, primary screen (AID 778;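 also: plate controls were negative control wells for no effect and 2.5 mM tranylcypromine positive control for full effect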)). Conditions: CYP2C19 Supersomes, luciferin-H EGE luminescence, 30 min; at 5 µM; hits give high values.
Chain of Cytochrome P450 2C19 (Homo sapiens) (P33261 whole entry, looked up): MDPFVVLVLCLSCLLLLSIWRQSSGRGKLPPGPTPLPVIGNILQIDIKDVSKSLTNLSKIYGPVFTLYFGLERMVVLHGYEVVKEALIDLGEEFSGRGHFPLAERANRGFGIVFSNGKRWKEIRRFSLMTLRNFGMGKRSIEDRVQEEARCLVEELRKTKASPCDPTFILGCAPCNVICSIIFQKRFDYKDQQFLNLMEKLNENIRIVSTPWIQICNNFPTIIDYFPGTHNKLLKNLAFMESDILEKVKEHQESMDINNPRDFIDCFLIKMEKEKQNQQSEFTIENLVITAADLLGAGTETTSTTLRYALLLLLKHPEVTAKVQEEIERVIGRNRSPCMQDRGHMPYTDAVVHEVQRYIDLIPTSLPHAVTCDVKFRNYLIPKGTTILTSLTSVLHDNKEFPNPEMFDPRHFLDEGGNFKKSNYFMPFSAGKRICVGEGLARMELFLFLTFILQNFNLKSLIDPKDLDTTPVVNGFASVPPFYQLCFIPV

`CCN(CC)CCN1C(=O)C(=O)/C(=C(/O)c2ccc(OC)c(OC)c2)C1c1ccccn1` (configuration not stated) was tested. Which inhibition did it give?
The inhibition was -1.7%.

How did the inhibition turn out when `Cc1c(C=O)c2ccccn2c1C(=O)c1ccncc1` was run?
Its inhibition is 85.8% (active).

For `COc1ccc(-c2cc(C(F)(F)F)n3nc(C(=O)N4CCOCC4)c(Cl)c3n2)cc1`, which inhibition is on record?
Its inhibition is -7.1%.

For `CCOn1c(SC(C)C)nc2ccccc2c1=O`, which inhibition is on record?
Its inhibition is -0.2%.

Which inhibition does the source give for `COc1ccc(C)cc1NC(=O)CSc1nc(SC)ns1` here?
The inhibition was 35.5%.

Which inhibition does the source give for `COc1ccccc1NC(=O)C1=C(C)NC2=C(C(=O)CCC2)C1c1ccc(C)o1` (configuration not stated) here?
The inhibition was 41.9%.

How did the inhibition turn out when `O=S1(=O)CCN2C(=N1)SC1=C2CCN(Cc2ccccc2)C1` was run?
Its inhibition is 48.1%.

`Cc1ccccc1OCC(=O)Nc1ccc(N2CCN(C(=O)C(C)C)CC2)c(Cl)c1` was tested. Which inhibition did it give?
Its inhibition is 42.7%.

Which inhibition does the source give for `CCC(=O)Nc1cccc(NC(=O)c2cccnc2)c1` here?
Its inhibition is 6.1%.

`N#C/C(=C1/CCCN1)c1ccccn1` was tested. Which inhibition did it give?
The inhibition was -7.3%.

With `CC(C)c1ccc(N2CC(C(=O)Nc3nccs3)CC2=O)cc1` (configuration not stated) as the compound, how does the inhibition read?
The inhibition was 59.1% (active).

With `Cc1nc(NNC(=O)c2ccccc2)cc(-c2ccccc2)n1` as the compound, how does the inhibition read?
The inhibition was -0.2%.

`CC(=O)NS(=O)(=O)c1ccc(NC(=S)NC(=O)C(C)(C)C)cc1` was tested. Which inhibition did it give?
The inhibition was -2.4%.

`Cc1ccc(SC(=O)COc2ccc(C)c(C)c2)cc1` was tested. Which inhibition did it give?
The inhibition was 1.6%.

Which inhibition does the source give for `CNC(=O)c1c(NC(NC(=O)c2ccco2)C(=O)c2ccc(Cl)cc2)sc2c1CCCC2` (configuration not stated) here?
The inhibition was 21.4%.

How did the inhibition turn out when `Clc1ccc(COn2c(-c3ccc(Cl)cc3Cl)nc3ncccc32)cc1` was run?
The inhibition was 96.6% (active).

For `CCCC(NS(=O)(=O)c1ccc(OC)cc1)C(=O)O` (configuration not stated), which inhibition is on record?
Its inhibition is -12.7%.

With `CS(=O)(=O)N(CC(=O)N1CCOCC1)c1ccc2c3c(cccc13)CC2` as the compound, how does the inhibition read?
Its inhibition is 32.7%.

`Nc1nc2n(n1)C(c1ccco1)CC(c1ccc(Cl)c(Cl)c1)N2` (configuration not stated) was tested. Which inhibition did it give?
The inhibition was 31%.

How did the inhibition turn out when `CC(C)NC(=O)CSc1ccccc1C(=O)NCc1ccc2c(c1)OCO2` was run?
Its inhibition is 33.8%.

For `COc1ccc(CCn2nnnc2C(c2ccccc2)N2CCN(C)CC2)cc1OC` (configuration not stated), which inhibition is on record?
Its inhibition is 2.7%.

For `N#Cc1c(N)sc2c1CCN(C(=O)OCc1ccccc1)C2`, which inhibition is on record?
Its inhibition is 92.8% (active).

With `O=C(CNC(=O)c1ccco1)OCC(=O)c1ccccc1` as the compound, how does the inhibition read?
The inhibition was 17.9%.

How did the inhibition turn out when `O=C1CSC(c2ccccc2)N1c1nc(-c2ccc(Cl)cc2Cl)cs1` (configuration not stated) was run?
The inhibition was -2.8%.

Which inhibition does the source give for `O=C(NCc1ccco1)c1nc2ncccn2n1` here?
The inhibition was -0.7%.

With `COc1ccc(N2CCN(CCNC(=O)c3nnc(Cc4c(F)cccc4Cl)o3)CC2)cc1` as the compound, how does the inhibition read?
The inhibition was 77.3% (active).

How did the inhibition turn out when `COc1ccc(Cl)cc1NC(=O)CN(C)C(=O)CNC(=O)C12CC3CC(CC(C3)C1)C2` was run?
The inhibition was 67.9% (active).

How did the inhibition turn out when `COc1ccc(CCNC(=O)c2cc(-c3ccc4c(c3)OCO4)on2)cc1OC` was run?
Its inhibition is -2.7%.

Which inhibition does the source give for `CN(C)CC(O)COc1ccc(C(C)(C)c2ccc(OCC(O)CN(C)C)cc2)cc1` (configuration not stated) here?
The inhibition was -7.2%.

Which inhibition does the source give for `COCCNc1nc(-n2nc(C)cc2C)nc2sc3c(c12)CCCC3` here?
The inhibition was -16.1%.

With `C=CCNC(=O)C1CC=CCC1C(=O)O` (configuration not stated) as the compound, how does the inhibition read?
Its inhibition is -11.3%.

How did the inhibition turn out when `CCOC(=O)CCc1c(C)c(C#N)c2[nH]c3ccccc3n2c1=O` was run?
Its inhibition is 27.1%.

How did the inhibition turn out when `c1ccc(CSc2ncnc3c2sc2nc(N4CCOCC4)c4c(c23)CCCC4)cc1` was run?
Its inhibition is 4%.

How did the inhibition turn out when `Fc1ccc(-c2ccc(-c3nn4c(-c5ccco5)nnc4s3)o2)cc1` was run?
Its inhibition is 47.8%.

`O=C(CSC1=Nc2ccccc2C2=NC(c3ccccc3)C(=O)N12)NCC1CCCO1` (configuration not stated) was tested. Which inhibition did it give?
The inhibition was 29.1%.

`O=C(c1ccccc1)N1CCN(C(=O)N2CCCCC2)CC1` was tested. Which inhibition did it give?
The inhibition was 39.7%.

`CC1CC(C)CN(CC(=O)Nc2ccc(S(N)(=O)=O)cc2)C1` (configuration not stated) was tested. Which inhibition did it give?
The inhibition was 4.7%.

Which inhibition does the source give for `CC(=O)N(CN1C(=O)C2CC=CCC2C1=O)c1cccc(Cl)c1` (configuration not stated) here?
The inhibition was 46.5%.

Which inhibition does the source give for `CCOC(=O)c1[nH]c2ccc(OC)cc2c1NC(=O)CCN1CCN(Cc2ccccc2)CC1` here?
The inhibition was 32.7%.

With `N#Cc1cccc(NC(=O)CCC2CCCC2)c1` as the compound, how does the inhibition read?
Its inhibition is 73.6% (active).

Which inhibition does the source give for `CC(=O)c1c(C)c[nH]c1C` here?
Its inhibition is -14.8%.

For `O=C(Nc1cccnc1)c1ccc2c(c1)OCO2`, which inhibition is on record?
The inhibition was 35.6%.

With `Cc1nc(C)c2c(c1C(F)(F)F)-c1ccccc1C2(F)F` as the compound, how does the inhibition read?
Its inhibition is -21.2%.

For `O=C(Cn1nc(Cc2cccnc2)c2ccccc2c1=O)NCC1CCCO1` (configuration not stated), which inhibition is on record?
Its inhibition is 16.7%.

`O=C(O)C1CC=C(Cl)CC1C(=O)NCc1ccccc1` (configuration not stated) was tested. Which inhibition did it give?
The inhibition was 2.3%.

Which inhibition does the source give for `CSc1nnc(-c2ccncc2)n1CCCN1CCCC1=O` here?
Its inhibition is -0.2%.

Which inhibition does the source give for `Cc1ccc(NC(=O)C2CCCN(S(=O)(=O)c3c(C)noc3C)C2)c(C)c1` (configuration not stated) here?
Its inhibition is 11.2%.

`Clc1ccccc1SCc1nc2ccccc2[nH]1` was tested. Which inhibition did it give?
The inhibition was 83.2% (active).

For `COC(=O)c1ccccc1NC(=O)CN(Cc1ccc(Cl)cc1)S(C)(=O)=O`, which inhibition is on record?
Its inhibition is 96.6% (active).

Which inhibition does the source give for `CN(C)c1ccc(CNC2C3CC4CC(C3)CC2C4)cc1` (configuration not stated) here?
Its inhibition is 75.5% (active).

With `O=C1CCC(Cc2ccccc2)N1` (configuration not stated) as the compound, how does the inhibition read?
Its inhibition is 8.7%.

With `O=[N+]([O-])c1cccc(-c2nnc3c4ccccc4c4ccccc4n23)c1` as the compound, how does the inhibition read?
Its inhibition is 5%.

`COc1cc(C2C(C(=O)c3sc(C)nc3C)=C(O)C(=O)N2CCN(C)C)cc(OC)c1OC` (configuration not stated) was tested. Which inhibition did it give?
The inhibition was 76.7% (active).

`CCCC(=O)Nc1nc2ccc(NC(=O)c3cccnc3)cc2s1` was tested. Which inhibition did it give?
Its inhibition is 16.4%.

How did the inhibition turn out when `Cc1n[nH]c(=O)n1-c1ccc(Oc2ccccc2)cc1` was run?
Its inhibition is 18.5%.

Which inhibition does the source give for `CCOC(=O)N1CCN(c2c(NCCCN3CCCC(C)C3)c(=O)c2=O)CC1` (configuration not stated) here?
The inhibition was 4.3%.

`O=C(NC(=O)c1ccc(Cl)c(Cl)c1)OC1CCS(=O)(=O)C1` (configuration not stated) was tested. Which inhibition did it give?
The inhibition was -14.2%.

How did the inhibition turn out when `O=C(Nc1ccc(Cl)cc1)N1CCc2[nH]c3ccccc3c2C1` was run?
Its inhibition is 13.4%.

`CCOc1ccc(CN2CCCN(C)CC2)cc1` was tested. Which inhibition did it give?
Its inhibition is -4.6%.

For `NS(=O)(=O)c1ccc(NS(=O)(=O)/C=C/c2ccccc2)cc1`, which inhibition is on record?
The inhibition was 38.8%.

Which inhibition does the source give for `CCCCn1ccnc1C(=O)c1cccc(S(=O)(=O)N2c3ccccc3CC2C)c1` (configuration not stated) here?
The inhibition was 83.1% (active).

How did the inhibition turn out when `COC(=O)C1=C(C)Nc2ncnn2C1c1cccnc1` (configuration not stated) was run?
The inhibition was -0.3%.
